Source: PubChem
A selection: hits, their analogues and other compounds. The true share with any hit is near 8.9%.
M1 antag: antagonists of rat M1 muscarinic receptor; P08482; CHO-M1 cells, Fluo-4 calcium, ACh EC80 antagonist mode; active compounds read low; B-score at 10 µM; 64,000 tested, 3.4% active;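 active = calcium fluorescence response, raw or row-and-column corrected B-score, differing from the plate sample mean either way at a set confidence level, mostly lower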
Htt clearance: mutant huntingtin protein clearance; 47,000 tested, 0.42% active; HeLa Exon1htt(103Q)mCFP, aggregate imaging; zero = plate's median compound well; AID 853; inhibition, % at 1.5 µM;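 active = inhibition of aggregate fluorescence above about 70%, also judged a hit by eye on the cell image, limit read from the data, passing the limit was not always enough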;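 also: cells exposed to compound for three days before fixation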
WNV NS2B-NS3 inh: WNV NS2B-NS3 proteinase inhibition. WNV NS2B-NS3 protease, fluorogenic substrate Ex360/Em465; active compounds read low. z-score (test concentration not listed). 65,000 tested, 0.18% active; in the data active = z-score below about -3
Target sequence (P06935 1371-1501 limits assumed): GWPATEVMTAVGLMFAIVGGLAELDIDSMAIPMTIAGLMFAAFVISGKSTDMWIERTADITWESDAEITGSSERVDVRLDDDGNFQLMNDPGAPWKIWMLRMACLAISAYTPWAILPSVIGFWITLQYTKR
Target sequence (P06935 1502-1679 limits assumed): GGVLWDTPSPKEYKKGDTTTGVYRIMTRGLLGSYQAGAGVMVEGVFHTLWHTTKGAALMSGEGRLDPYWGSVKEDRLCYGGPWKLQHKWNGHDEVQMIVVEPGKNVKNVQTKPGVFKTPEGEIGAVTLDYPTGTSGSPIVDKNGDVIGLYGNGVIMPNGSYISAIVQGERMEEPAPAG
M1 ag: M1 muscarinic receptor agonism; CHO-M1 cells, Fluo-4 calcium fluorescence, agonist mode; active compounds read high; B-score at 10 µM; 64,000 tested, 3% active;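 active = fluorescence rise, raw or as B-score row- and column-corrected plate score, outside the 99.7% band of its plate's samples, either direction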
D1 mod: allosterically modulates the human D1 dopamine receptor; 58,000 tested, 5.9% active; B-score at 10 µM; HEK293 D1, CRE-luciferase, dopamine EC30 potentiation; actives deviate in either direction; AID 641; P21728;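 active = luminescence count or its row- and column-corrected plate score outside the 99.7% band of the plate's sample wells, on either side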
M1 antag confirm: M1 muscarinic receptor (rat) antagonism, confirmed; shares compounds with M1 antag; CHO-M1 cells, Fluo-4 calcium, ACh EC80 antagonism; active compounds read low; calcium response (max-min fluorescence) at 10 µM; 1,700 tested, 43% active;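 active = calcium response below the same-plate mean of wells given acetylcholine alone at its 80%-effect dose, minus 3 SD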;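 also: raw fluorescence intensity difference in arbitrary instrument units and not normalized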
mGluR4 antag: selectivity test for M1 antagonists: human mGluR4 receptor | 1,700 tested, 0.9% active | fluorescence response (max-min) at 10 µM | shares compounds with M1 antag | CHO-mGluR4 calcium flux, Fluo-4 fluorescence, glutamate EC80; active compounds read low;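 active = fluorescence response below the plate's average for near-maximal glutamate wells, less 3 SD of those wells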;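 also: raw unnormalized fluorescence span taken in the window right after glutamate addition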
The depositor's hits bear a star.

`CCOc1cc(C(=O)NCc2ccncc2)cc(OCC)c1OCC` gave M1 antag 0.056, Htt clearance -11, WNV NS2B-NS3 inh 1.3, M1 ag 0.15 and D1 mod 0.23.
`CC(=O)c1ccc(NC(=O)c2cnn3ccccc23)cc1` gave Htt clearance 10.
For CCSc1nc2c([nH]c3ccccc32)c(=O)n1C the results were M1 antag -4.2*, WNV NS2B-NS3 inh 0.56, M1 ag -0.12, D1 mod 3.3, M1 antag confirm 443 and mGluR4 antag 214.
`COc1ccc(CNS(=O)(=O)c2ccc(OC)cc2)cc1` gave M1 antag 0.1, Htt clearance 56, WNV NS2B-NS3 inh -0.16, M1 ag 0.75 and D1 mod 0.08.
For COc1ccc(CCn2c(N)c(C#N)c3nc4ccccc4nc32)cc1OC the results were M1 antag -1.5, Htt clearance 20, WNV NS2B-NS3 inh -0.4, M1 ag 0.9 and D1 mod -0.66.
Cc1ccc2nc(NC3=NCN(Cc4ccco4)CN3)nc(C)c2c1 was read as M1 antag -2.9*, WNV NS2B-NS3 inh 1.7, M1 ag 0.6, D1 mod -2.8, M1 antag confirm 392 and mGluR4 antag 227.
Screening CCCCC(=NCCO)C1=C(O)C(C(=O)OC)C(C)(C)CC1=O (stereo not given) returned M1 antag -3.5*, WNV NS2B-NS3 inh -0.56, M1 ag -0.035, D1 mod -0.22, M1 antag confirm 674 and mGluR4 antag 202.
Screening CCCCC(=O)NC1(C(F)(F)F)C(=O)Nc2c1c(=O)[nH]c(=O)n2Cc1ccco1 (stereo not given) returned M1 antag -4.7*, Htt clearance -50, WNV NS2B-NS3 inh -0.04, M1 ag -0.54, D1 mod 0.4, M1 antag confirm 706 and mGluR4 antag 230.
`Cc1ccnc(SCCn2c(N3CCCCC3)nc3c2c(=O)n(C)c(=O)n3C)n1` gave M1 antag -0.36, Htt clearance -7, WNV NS2B-NS3 inh -0.17, M1 ag -0.51 and D1 mod 1.5.
For CCn1c(CNC(=O)c2ccco2)nnc1SCC(=O)Nc1cc(C(F)(F)F)ccc1Cl the results were M1 antag -1.2*, WNV NS2B-NS3 inh 0.65, M1 ag 0.26, D1 mod -0.31, M1 antag confirm 659 and mGluR4 antag 184.
For Cc1cc(C(=O)CSc2nncs2)c(C)n1-c1ccc2c(c1)OCO2 the results were M1 antag -4.2*, WNV NS2B-NS3 inh -0.17, M1 ag -0.0083, M1 antag confirm 403* and mGluR4 antag 227.
CC(C)n1c(=N)c(C(=O)NCCc2ccccc2)cc2c(=O)n3ccccc3nc21 was read as M1 antag -4.1*, WNV NS2B-NS3 inh 2.5, M1 ag 4.1, D1 mod -0.74, M1 antag confirm 445* and mGluR4 antag 247.
Cn1c(COc2ccc(Cl)cc2)nnc1SCc1ncc(-c2ccccc2)o1 was read as M1 antag -0.03, Htt clearance -19, WNV NS2B-NS3 inh -1.2, M1 ag 0.028 and D1 mod -0.31.
COc1cccc(CNC(=O)C2CCCN(c3nc4ccccc4o3)C2)c1 (stereo not given) was read as M1 antag -1.9*, Htt clearance -19, WNV NS2B-NS3 inh -0.89, M1 ag -0.093, D1 mod -0.6, M1 antag confirm 643 and mGluR4 antag 229.
For Cn1cnnc1SCc1ccc(C(=O)n2ncc(C#N)c2N)cc1 the results were M1 antag -3.6*, WNV NS2B-NS3 inh -1.4, M1 ag 1.5, D1 mod -1.1, M1 antag confirm 606 and mGluR4 antag 230.
O=C(CSc1ncnc2c1oc1ccccc12)NCc1ccco1 was read as M1 antag 1.3, Htt clearance -71, WNV NS2B-NS3 inh -0.15, M1 ag -0.83 and D1 mod 1.9.
`O=C(CCCSc1nc2ccccc2s1)NC1=NCCS1` gave M1 antag -0.66, Htt clearance -11, WNV NS2B-NS3 inh -1.4 and M1 ag -0.51.
For Cn1c(Cc2ccccc2)nnc1SCC(=O)c1ccc(Br)s1 the results were M1 antag -1.7*, Htt clearance -3, WNV NS2B-NS3 inh 0.81, M1 ag -0.017, D1 mod 0.38, M1 antag confirm 461* and mGluR4 antag 257.
CCOC(=O)Nc1ccc2c(c1)N(C(=O)CN(CC)CC)c1ccccc1C=C2 was read as M1 antag -5.9*, WNV NS2B-NS3 inh -1.1, M1 ag 0.11, D1 mod -0.53, M1 antag confirm 28* and mGluR4 antag 232.
`COc1ccc(Br)cc1C1CC(=O)N2CN(C)CSC2=C1C#N` (stereo not given) gave M1 antag 1.4, Htt clearance -10, WNV NS2B-NS3 inh 0.82, M1 ag 0.81 and D1 mod -0.24.
For CCN1CCN(c2ncc(C(=O)Nc3c(F)cc(F)cc3Br)c3ccccc23)CC1 the results were M1 antag -10*, WNV NS2B-NS3 inh 1.4, M1 ag -1.6, D1 mod -1.3, M1 antag confirm 201* and mGluR4 antag 198.
Screening CS(=O)(=O)Nc1ccc(C(=O)Nc2ccccc2C(=O)N2CCCC2)cc1 returned M1 antag -0.18, Htt clearance -5, WNV NS2B-NS3 inh -0.49, M1 ag -0.0091 and D1 mod -0.0069.
`Cc1ccc(CN2C3=NCCCN3c3ccccc32)cc1` gave M1 antag -2.8*, Htt clearance -84, WNV NS2B-NS3 inh 1.3, M1 ag 0.79, D1 mod -1.5, M1 antag confirm 419 and mGluR4 antag 212.
`COc1ccc(C(=O)N=c2c(C#N)cc3c(=O)n4cccc(C)c4nc3n2Cc2ccco2)cc1` gave Htt clearance -22.
Screening COc1ccc(-n2ncc3c(NC(C)C)ncnc32)cc1 returned M1 antag -0.89, Htt clearance -6, WNV NS2B-NS3 inh -1.2, M1 ag 0.23 and D1 mod -4.
`CCOC(=O)c1ccccc1NC1c2ccccc2C(=O)N1C1CCN(C(=O)OCC)CC1` (stereo not given) gave M1 antag -1.6*, Htt clearance -51, WNV NS2B-NS3 inh -0.54, M1 ag 0.51, D1 mod 0.076, M1 antag confirm 384* and mGluR4 antag 237.
Screening COCCOC(=O)c1c(C)oc2ccc(OC(=O)c3ccc4c(c3)OCO4)cc12 returned M1 antag 0.13, WNV NS2B-NS3 inh -0.01, M1 ag -0.77 and D1 mod -0.58.
CCN(CC)C(=O)C1CCCN(Cc2ccc(F)c(F)c2)C1 (stereo not given) was read as M1 antag -4.1*, WNV NS2B-NS3 inh -1.5, M1 ag 0.83, D1 mod 0.35, M1 antag confirm 649 and mGluR4 antag 256.
